Compound activity as filed in PubChem.
CatS inh: blocks human cathepsin S protease activity. P25774. recombinant cathepsin S, AMC dipeptide fluorescence, pooled mixtures. inhibition, %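 (tested at 5 µM per compound within 10-compound mixtures)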. actives 0.06% (n = 62,000). AID 501; in the data active = inhibition above about 32%, passing the limit was not always enough; inconclusive = no clear call, values can overlap the other calls;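 also: 0% = enzyme without compound and 100% = blank without enzyme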
CatL block: blocks human cathepsin L protease activity; P07711; inhibition, %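 (tested at 10 µM)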; purified cathepsin L, fluorogenic substrate, fluorescence; actives 0.17% (n = 58,000); AID 460; in the data active = inhibition above about 45%;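 also: 0% = enzyme with no compound and 100% = no enzyme blank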
Target sequence (P07711 114-288 limits assumed): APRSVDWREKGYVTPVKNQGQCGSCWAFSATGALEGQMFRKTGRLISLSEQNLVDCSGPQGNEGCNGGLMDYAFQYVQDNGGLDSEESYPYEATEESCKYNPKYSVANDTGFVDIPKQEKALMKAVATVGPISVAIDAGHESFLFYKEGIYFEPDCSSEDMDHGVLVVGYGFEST
Target sequence (P07711 292-333 limits assumed): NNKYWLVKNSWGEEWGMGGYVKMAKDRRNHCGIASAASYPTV
WNV NS2B-NS3 inh: WNV NS2B-NS3 proteinase inhibition; actives 0.18% (n = 65,000); z-score (no concentration beside the values); AID 577; WNV NS2B-NS3 protease, fluorogenic substrate Ex360/Em465; stronger effect = lower value; in the data active = z-score below about -3
CatB mix inh: human cathepsin B inhibition by mixtures. P07858. Purified cathepsin B, AMC dipeptide fluorescence, compound mixtures. inhibition, %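 (ten-compound pools at 5 µM per compound and 50 µM total)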. actives 0.06% (n = 62,000). AID 488; in the data active = inhibition above about 22%, passing the limit was not always enough; inconclusive = no clear call, values can overlap the other calls;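 also: 0% = enzyme without compound and 100% = no enzyme blank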
CatB inh: human cathepsin B inhibition | purified cathepsin B, fluorogenic substrate, fluorescence | inhibition, %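 (tested at 10 µM)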 | actives 0.1% (n = 63,000) | AID 453; in the data active = inhibition above about 21%;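 also: 0% = enzyme with no compound and 100% = no enzyme blank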
Active calls of the source: *; ? = inconclusive; . = not tested or not shown. Only some compounds are listed: those with a hit (about 0.42% of all), similar ones and a draw of the others.

SMILES | CatS inh | CatL block | WNV NS2B-NS3 inh | CatB mix inh | CatB inh
CC(C)CC(NS(=O)(=O)c1ccc2c(c1)oc(=O)n2C)C(=O)NCc1cccnc1 (centres undefined) | -2 | -6 | -1.4 | -1 | -1
Cc1cc(OC(=O)c2ccccc2)n(CCC#N)n1 | 14 | 4 | -11* | 19 | 8
CC(C(=O)N(C)C)N(C#N)c1nc(N(C)C)nc(N(C)C)n1 (centres undefined) | . | 7 | 0.41 | . | -2
COc1ccc(S(=O)(=O)n2nc(OC(=O)c3ccccc3)cc2N)cc1 | 14 | -1 | -6.4* | 29* | 39*
CC(c1nnc(SCC(=O)NC(=O)NCc2ccco2)n1-c1ccc(Cl)cc1)N(C)C (centres undefined) | 2 | 61* | 0.16 | -5 | 5
O=C(c1ccco1)N(CCCN1CCOCC1)c1nc(-c2ccc(Cl)cc2)cs1 | -5 | 18 | -3.1* | -2 | -2
Cc1cccc(-n2ncc3c(N4CCN(c5nc(C)cc(C)n5)CC4)ncnc32)c1 | 2 | 20 | -0.05 | 1 | 0
CN(C(=O)COc1cc(=O)n(C)c2ccccc12)c1cccc(Cl)c1 | -6 | . | 0.07 | 3 | 0
CCCN(CCC)CCNC(=O)C(NS(=O)(=O)c1ccc2c(c1)CCC(=O)N2)c1ccccc1 (centres undefined) | 82* | 25 | -0.33 | 7 | 1
CCCN(CCC)CCNC(=O)c1cc2c(=O)n(C)c3ccccc3c2n1C | 77* | -3 | -0.88 | -7 | 3
CSc1nc(C2CC2)cc(-c2cccs2)c1C#N | 2 | 2 | -0.38 | 3 | 48*
O=C(c1cc2ccccc2oc1=O)N1CCN(c2ccc(N3CCOCC3)nn2)CC1 | -2 | 10 | -4* | 3 | 1
COCCn1c(=O)c2c3c(sc2n(CC(N)=O)c1=O)CCCC3 | 2 | 7 | -0.96 | -3 | 7
COc1ccccc1-c1noc(CCC(=O)Nc2cc(C(F)(F)F)ccc2Cl)n1 | 0 | 17 | -0.58 | 0 | 2
CCN1CCN(c2cc(C)c3cc(NC(=O)c4cnccn4)ccc3n2)CC1 | -2 | 1 | 0.21 | 6 | 0
Cc1cnc(NC(=O)C(C)N2C(=O)C3CC=CCC3C2=O)s1 (centres undefined) | -6 | . | -3.4* | 4 | 3
Cn1c(C(=O)NCCN2CCOCC2)cc2c(=O)n(C)c3ccccc3c21 | 81* | . | -0.57 | 2 | -3
O=C1C2CCCN2C(c2ccc(Cl)cc2)N1c1nccs1 (centres undefined) | 11 | 9 | 0.8 | 1 | 3
CCOC(=O)C(C(=O)OCC)N(C#N)c1nc(SC)nc(N(C)C)n1 | . | 78* | 2 | . | 27*
CCn1cc(C(=O)Nc2cccc(C(=O)OC)c2)c(=O)c2ccc(C)nc21 | -7 | -1 | -6.2* | 4 | -2
CC1CCN(CCCNC(=O)c2ccc(CS(=O)(=O)Cc3ccccc3F)o2)CC1 | 9 | 5 | 0.55 | 1 | 6
CCOC(=O)CSc1nnc(Cc2ccccc2)n1Cc1ccco1 | -4 | 92* | -0.55 | -3 | 6
Cc1nn(-c2ccc(Cl)cc2)c2[nH]c(=O)c(CNCc3ccc4c(c3)OCO4)cc12 | 14 | 8 | 0.67 | 7 | 8
Cc1cc(NC(=O)COC(=O)C(Nc2ccc(C(F)(F)F)cc2Cl)C(C)C)no1 (centres undefined) | 0 | 2 | -0.27 | 2 | -2
CSC1=Nc2sc3c(c2C2=NCCN12)CC(C)(C)OC3 | 12 | -6 | 0.34 | -4 | 2
SMILES | CatS inh | CatL block | WNV NS2B-NS3 inh | CatB mix inh | CatB inh
COC(=O)CSC1=C(C#N)C(c2ccc(C)cc2)C2=C(CCCC2=O)N1 (centres undefined) | 21 | . | -5* | 2 | 9
COc1ccc(S(=O)(=O)n2nc(OC(=O)c3ccccc3Br)cc2N)cc1 | -22 | -8 | -4.2* | -2 | 3
COc1ccc(N2CCN(CC(=O)Nc3cc(C)on3)CC2)cc1 | 6 | 14 | -0.16 | -1 | 4
Brc1cnn(-c2nc(N3CCOCC3)nc(N3CCOCC3)n2)c1 | -6 | 13 | -0.39 | -3 | 5
Cn1c(-c2ccccc2)cc2c3no[n+]([O-])c3ccc21 | -2 | -5 | -0.39 | -5 | -2
CC1Cc2ccccc2N1C(=O)CCn1c(=O)sc2ccccc21 (centres undefined) | -8 | 0 | -0.8 | 3 | 4
CN1CCN(C(=O)CSc2nc(-c3cccs3)cc(-c3cccs3)c2C#N)CC1 | 8 | -30 | -1.8 | 7 | -8
O=C(CSc1nc2ccccc2[nH]1)NCc1ccco1 | 10 | 21 | -0.46 | -6 | 1
